# Experimental data reported in PubChem BioAssay (NCATS).
# Inconclusive results are not listed. Where a call stands in place of a potency, no number is given. Activity calls are given as the source filed them. Calls come from the whole dose curve; as a rule, active = well fitted inhibition curve with a large enough effect; inconclusive = small, poorly fitted or top-dose-only effect; inactive = flat fitted curve, though single readings scatter.
# Target: Glutathione peroxidase 1 (Homo sapiens) (UniProt P07203)
# Sequence (P07203 whole entry, looked up): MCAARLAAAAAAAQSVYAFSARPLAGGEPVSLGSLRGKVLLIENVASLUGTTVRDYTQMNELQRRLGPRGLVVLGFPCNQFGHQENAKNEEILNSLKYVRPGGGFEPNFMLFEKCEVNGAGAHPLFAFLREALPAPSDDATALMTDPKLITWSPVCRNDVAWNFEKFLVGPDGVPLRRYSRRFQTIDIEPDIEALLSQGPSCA
# Assay: Primary qHTS Assay for Inhibitors of Recombinant Selenoprotein Glutathione Peroxidase 1 (GPX1) (AID 1845191); note: nearly all actives have a fitted effect of over 65% in size
# Conditions: recombinant GPX1, GR-coupled NADPH fluorescence, 15 min; series mostly up to 48.8 µM
# Summary of the method: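 10 nM GPX1 + cpd, 30 min RT; start w/ 1 mM GSH, 0.5 mM cumene hydroperoxide, 0.5 mM NADPH, 100 nM GR, 0.01% BSA; buffer 50 mM Tris-HCl pH 7.5, 2 mM EDTA, 150 mM NaCl; Fl 340/450, 0 & 15 min.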
row,Compound,Potency
1,CN(C)c1ccccc1CN1CCCN(Cc2ccccc2N(C)C)C1c1ccncc1,inactive
2,CNC(=O)c1cc(COc2nnc(Nc3ccc(Cl)cc3)c3ccoc23)ccn1,inactive
3,COc1cc2ncn(-c3cc(OCc4ccccc4S(C)(=O)=O)c(C#N)s3)c2cc1OC,inactive
4,CCOC(=O)[C@@H](N)CCC(=O)N[C@@H](CSCc1ccccc1)C(=O)N[C@@H](C(=O)OCC)c1ccccc1,inactive
5,O=C1CN2Cc3c(ccc(Cl)c3Cl)N=C2N1,inactive
6,COC(=O)[C@H](c1ccccc1Cl)N1CCc2sccc2C1,inactive
7,Cc1ccc(S(=O)(=O)Nc2nc3ccccc3nc2Nc2ccc3nsnc3c2)cc1,inactive
8,COc1cc(F)c(C(C)C)cc1-c1ccc(C(F)(F)F)cc1CN1C(=O)O[C@H](c2cc(C(F)(F)F)cc(C(F)(F)F)c2)[C@@H]1C,inactive
9,CN1CC(=O)NC1=NC(=O)Nc1cccc(Cl)c1,inactive
10,Cn1cc(-c2ccc3nnc(Sc4ccc5ncccc5c4)n3n2)cn1,inactive
11,NC[C@H]1O[C@H](O[C@@H]2[C@@H](O)[C@@H](O[C@H]3O[C@H](CO)[C@@H](O)[C@H](N)[C@@H]3O)[C@H](N)C[C@@H]2N)[C@H](O)[C@@H](O)[C@H]1O,inactive
12,N#CC(c1ccnc(NCCc2cccnc2)n1)c1nc2ccccc2s1 (stereo not drawn),inactive
13,COc1cc2c(cc1OC)CC(=O)N(CCCN(C)C[C@H]1Cc3cc(OC)c(OC)cc31)CC2,inactive
14,C[C@@H]1C[C@H]2[C@@H]3CCC4=CC(=O)C=C[C@]4(C)[C@@]3(F)[C@@H](O)C[C@]2(C)[C@@]1(O)C(=O)CO,inactive
15,O=C(O)c1ccc(O)c2ncc(N3CCOCC3)cc12,inactive
16,COc1cccc(OC)c1-c1cc(C(=O)NC2(C(=O)O)C3CC4CC(C3)CC2C4)nn1-c1ccnc2cc(Cl)ccc12 (stereo not drawn),inactive
17,CC(C)C[C@@H](N)[C@H](O)C(=O)N[C@H](C(=O)N[C@H](C(=O)N[C@@H](CC(=O)O)C(=O)O)C(C)C)C(C)C,inactive
18,C[C@]12CC[C@@H]3c4ccc(O)cc4CC[C@H]3[C@H]1[C@@H](O)[C@@H](O)[C@H]2O,inactive
19,COC(=O)Nc1ccc(-c2nc(N3CCOCC3)c3cnn(C4CCN(C(=O)OC)CC4)c3n2)cc1,inactive
20,CC[C@]1(O)C[C@H]2CN(CCC3=c4ccccc4=N[C]3[C@@](C(=O)OC)(c3cc4c(cc3OC)N(C)[C@H]3[C@@](O)(C(N)=O)[C@H](O)[C@]5(CC)C=CCN6CC[C@]43[C@@H]65)C2)C1,inactive
21,CCC(c1ccc(O)cc1)C(CC)c1ccc(O)cc1 (stereo not drawn),inactive
22,Cc1ccc(NC(=O)c2ccc(CN3CCN(C)CC3)cc2)cc1Nc1nc(-c2cccnc2)cs1,inactive
23,CCCC1OC2C[C@@H]3[C@H]4CCC5=CC(=O)C=C[C@]5(C)[C@H]4C(O)C[C@]3(C)[C@]2(C(=O)CO)O1 (stereo partly drawn),inactive
